The results in this text go back to the supplement of paper PMC10681739.

Experiment [1] addresses T1, ETS1 (UniProt P14921).
T1 sequence: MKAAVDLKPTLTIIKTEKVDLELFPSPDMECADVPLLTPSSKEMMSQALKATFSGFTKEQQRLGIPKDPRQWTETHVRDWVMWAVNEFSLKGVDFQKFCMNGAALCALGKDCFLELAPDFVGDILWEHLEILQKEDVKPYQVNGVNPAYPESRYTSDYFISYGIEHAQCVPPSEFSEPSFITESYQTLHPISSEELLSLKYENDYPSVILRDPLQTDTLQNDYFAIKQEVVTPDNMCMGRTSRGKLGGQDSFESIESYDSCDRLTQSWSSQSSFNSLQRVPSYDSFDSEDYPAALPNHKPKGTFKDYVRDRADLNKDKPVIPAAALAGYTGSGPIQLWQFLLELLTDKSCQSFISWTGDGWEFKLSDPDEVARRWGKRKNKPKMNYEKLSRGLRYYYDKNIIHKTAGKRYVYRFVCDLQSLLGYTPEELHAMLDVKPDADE
Briefly: ETS1 binding intensity (PBM fluorescence), ETS1 alone (arbitrary fluorescence units); higher = stronger binding. The conditions noted are these: ETS1 concentration 1 nM; RUNX1 concentration 0 nM.

Experiment [2] addresses RUNX1 (UniProt Q01196). In words: RUNX1 binding intensity (PBM fluorescence), RUNX1 alone (arbitrary fluorescence units); higher = stronger binding. The conditions noted are these: RUNX1 concentration 2 nM; ETS1 concentration 0 nM. Here is the method: (§1)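 Cooperative gcPBM on 36-bp genomic probes with neighbouring ETS1 and RUNX1 sites. Recombinant human RUNX1 (2 nM) was incubated alone or with ETS1 (25 nM) and detected with anti-RUNX1 antibody plus Alexa488 secondary. Values are medians over 4 replicate spots; the RUNX1+ETS1 data were normalised to the RUNX1-only data. The probes sit in constant array flanks that are not printed.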

In experiment [3] the target is T1, ETS1. In words: ETS1 binding intensity (PBM fluorescence) in presence of RUNX1, normalised to ETS1-only experiment (arbitrary fluorescence units); higher = stronger binding. The conditions noted are these: ETS1 concentration 1 nM; RUNX1 concentration 25 nM.
Experiment [4] addresses RUNX1 (UniProt Q01196). In words: RUNX1 binding intensity (PBM fluorescence) in presence of ETS1, normalised to RUNX1-only experiment (arbitrary fluorescence units); higher = stronger binding. The conditions noted are these: RUNX1 concentration 2 nM; ETS1 concentration 25 nM. On the procedure: as §1
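Wherever RUNX1 binding intensity (PBM fluorescence) in presence of ETS1, normalised to RUNX1-only experiment is given: Full-length recombinant human ETS1 or RUNX1 bound to double-stranded 36-bp genomic probes on microarrays, detected by protein-specific primary antibody and Alexa488 secondary, spot fluorescence as median of four replicate spots.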
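Wherever RUNX1 binding intensity (PBM fluorescence), RUNX1 alone is given: Full-length recombinant human RUNX1 bound to double-stranded 36-bp genomic probes on a high-density microarray, scored as Alexa488 fluorescence per spot via anti-RUNX1 antibody, median of four replicate spots.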

Chain of RUNX1 (Q01196 whole entry): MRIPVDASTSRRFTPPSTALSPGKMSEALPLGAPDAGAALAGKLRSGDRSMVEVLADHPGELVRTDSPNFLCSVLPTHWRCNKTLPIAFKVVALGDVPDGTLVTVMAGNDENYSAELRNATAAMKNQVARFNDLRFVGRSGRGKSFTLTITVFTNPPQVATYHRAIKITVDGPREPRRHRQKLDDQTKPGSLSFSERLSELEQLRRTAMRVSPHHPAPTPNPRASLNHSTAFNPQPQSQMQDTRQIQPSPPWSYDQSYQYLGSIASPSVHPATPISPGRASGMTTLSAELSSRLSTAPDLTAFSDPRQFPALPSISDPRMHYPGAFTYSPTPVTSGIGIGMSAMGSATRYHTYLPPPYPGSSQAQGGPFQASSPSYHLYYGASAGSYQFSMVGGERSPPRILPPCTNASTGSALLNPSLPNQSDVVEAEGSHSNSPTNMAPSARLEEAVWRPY

Consider CTGCCGCGACAGACAGGATGTGGCTTCTGCTCTGTC, for which the results for the ETS1 binding intensity with ETS1 [1] and in the experiment with ETS1 [3] were 8750 and 16900, respectively. Also, the RUNX1 binding intensity amounted to 610 with RUNX1 [2] and 1960 in the experiment with RUNX1 [4].

In the case of CTCTGCTTCCTGTCTTTGAATGCCTCTGTGGTTTTC, the values for the ETS1 binding intensity in the experiment with ETS1 [1] and with ETS1 [3] were 675 and 2540, respectively. The figures for the RUNX1 binding intensity in the experiment with RUNX1 [2] and with RUNX1 [4] were 2080 and 4320, respectively.

Consider TGAGCCCTACTTCCGGTGGTGCTGTGGTCTGCCCCT, for which the ETS1 binding intensity with ETS1 [1] was 10700; with ETS1 [3] it was 13200. For the same sequence, the results for the RUNX1 binding intensity with RUNX1 [2] and with RUNX1 [4] were 786 and 2330, respectively.

For CCTCCCACCTTGGCAGGAAGCGGTTTATCAGATTAA, the values for the ETS1 binding intensity with ETS1 [1] and in the experiment with ETS1 [3] were 4250 and 7770, respectively. The RUNX1 binding intensity with RUNX1 [2] was 810; in the experiment with RUNX1 [4], 2280.

Regarding AATATCCTGTATGTCATGCTTAAAAAGCCACAAAAC, the ETS1 binding intensity was 547 with ETS1 [1] and 1070 with ETS1 [3]. For the same sequence, the values for the RUNX1 binding intensity in the experiment with RUNX1 [2] and in the experiment with RUNX1 [4] were 875 and 2050, respectively.

In the case of AGCGTTTCCTGCCTGTCTGGGGCTGACAAACCACAA, the values for the ETS1 binding intensity with ETS1 [1] and in the experiment with ETS1 [3] were 623 and 492, respectively. Besides, the values for the RUNX1 binding intensity with RUNX1 [2] and in the experiment with RUNX1 [4] were 930 and 2120, respectively.

Turning to TACGGGAACTTCCTTTTCTTGTGGTGTGGCCGGGTC, the ETS1 binding intensity with ETS1 [1] was determined as 571; with ETS1 [3], 853. Also, the RUNX1 binding intensity with RUNX1 [2] was 873; with RUNX1 [4] it was 2050.

Regarding TAAGTGAATTTCCTGCCCGCCTCCGCCCACAGCGTA, the ETS1 binding intensity was 775 with ETS1 [1] and 744 in the experiment with ETS1 [3]. Further, the RUNX1 binding intensity with RUNX1 [2] was determined as 809; with RUNX1 [4] it was 1790.

As for GCGCGGCCAGAGAAAGGATGTGGTATAGCAGAAAGT, the ETS1 binding intensity in the experiment with ETS1 [1] was 1260; with ETS1 [3], 4380. The RUNX1 binding intensity with RUNX1 [2] amounted to 865; with RUNX1 [4] it was 1040.

As to AACAGTACTTCCGGGGCAAGTGAGCGCCCACAAGGC, the ETS1 binding intensity in the experiment with ETS1 [1] stood at 934; with ETS1 [3] it was 1300. In addition, the RUNX1 binding intensity in the experiment with RUNX1 [2] turned out to be 806; with RUNX1 [4], 1970.

As to CAGATTCCCGGAAAGGGGGACATGTAGCCGCAAAAG, the figures for the ETS1 binding intensity with ETS1 [1] and with ETS1 [3] were 509 and 1990, respectively. The RUNX1 binding intensity in the experiment with RUNX1 [2] was 815; in the experiment with RUNX1 [4], 1040.

On to CCACGTCCACAAAGGAAACCGCGGCCTGCCCGGGGA, for which the ETS1 binding intensity with ETS1 [1] came to 512; with ETS1 [3], 1390. The RUNX1 binding intensity is 1080 with RUNX1 [2] and 1590 in the experiment with RUNX1 [4].

As to GGGTGCAGACGGGAAGTTGCGGCTGCCAGCGAAGCT, the ETS1 binding intensity with ETS1 [1] turned out to be 1680; with ETS1 [3], 2530. In addition, the values for the RUNX1 binding intensity with RUNX1 [2] and in the experiment with RUNX1 [4] were 741 and 1270, respectively.

Turning to TGCCGCGGATACCCAGCCAGCGGCAGTGCGGTTAAC, the ETS1 binding intensity was 349 with ETS1 [1] and 955 with ETS1 [3]. For the same sequence, the RUNX1 binding intensity with RUNX1 [2] worked out at 1140; with RUNX1 [4], 1210.

Take ATCAAACCCCAGGATATGTTGGTTTTGTAGGTTGTC: the results for the ETS1 binding intensity with ETS1 [1] and in the experiment with ETS1 [3] were 562 and 524, respectively. For the same sequence, the figures for the RUNX1 binding intensity with RUNX1 [2] and with RUNX1 [4] were 874 and 629, respectively.

Take CTACAAACGGCTTCCTCCTGCCTAACCACAACCTCA: the ETS1 binding intensity turned out to be 455 in the experiment with ETS1 [1] and 1130 with ETS1 [3]. The RUNX1 binding intensity with RUNX1 [2] turned out to be 3280; in the experiment with RUNX1 [4] it was 5340.

On to AAGGCAAACAGGAAATCATAACCACAAACCAGGAAC, for which the ETS1 binding intensity with ETS1 [1] came to 2960; in the experiment with ETS1 [3], 25500. Besides, the RUNX1 binding intensity was 2880 with RUNX1 [2] and 21700 with RUNX1 [4].

Consider AACTAAGTGCAGGGGAAGTTGTGGTTATTTTTTACC, for which the values for the ETS1 binding intensity in the experiment with ETS1 [1] and with ETS1 [3] were 657 and 3360, respectively. Moreover, the RUNX1 binding intensity with RUNX1 [2] was 1270; with RUNX1 [4], 1760.

Take AGGGTTACAATTTCCGTAAACCACAGAAGCAGCAGA: the ETS1 binding intensity with ETS1 [1] stood at 550; in the experiment with ETS1 [3], 979. For the same sequence, the RUNX1 binding intensity with RUNX1 [2] is 1450; with RUNX1 [4], 2560.

On to CAGAAACATCCCTCCTGCCGCCGCTTTGTGGTACCA, for which the ETS1 binding intensity with ETS1 [1] was 378; with ETS1 [3] it was 526. For the same sequence, the RUNX1 binding intensity is 983 with RUNX1 [2] and 925 with RUNX1 [4].

Turning to TGGCTGTCACTTCCTGTCCCACTGTGGTTCCTGGGA, the results for the ETS1 binding intensity with ETS1 [1] and with ETS1 [3] were 4940 and 5740, respectively. In addition, the RUNX1 binding intensity amounted to 763 in the experiment with RUNX1 [2] and 1820 with RUNX1 [4].

CCTGCCTGACCGGAAGTGCCCGCAACCCCACCGACC: the ETS1 binding intensity was 20600 with ETS1 [1] and 32600 with ETS1 [3]. Further, the figures for the RUNX1 binding intensity with RUNX1 [2] and in the experiment with RUNX1 [4] were 1180 and 2870, respectively.

For the sequence TGATGCACTTCCTGAGGGCCCGCATGTGGTAAACAC, the ETS1 binding intensity with ETS1 [1] worked out at 495; with ETS1 [3], 880. In addition, the RUNX1 binding intensity is 834 with RUNX1 [2] and 1480 with RUNX1 [4].

For GGATGAACAGGAAGCTAAAGTAAATACCACAGTGAC, the ETS1 binding intensity came to 1710 with ETS1 [1] and 3860 with ETS1 [3]. The RUNX1 binding intensity was 764 with RUNX1 [2] and 1190 with RUNX1 [4].

In the case of AACAGTCACATCCGGGGCCGAGAGGAACCGCGAACG, the ETS1 binding intensity came to 1100 with ETS1 [1] and 2080 with ETS1 [3]. Further, the figures for the RUNX1 binding intensity with RUNX1 [2] and in the experiment with RUNX1 [4] were 894 and 1740, respectively.

For GCCTGTCGCAGGAACGGAAGTGGTTACGGCCCTAGT, the ETS1 binding intensity stood at 8480 with ETS1 [1] and 19800 with ETS1 [3]. The RUNX1 binding intensity is 830 with RUNX1 [2] and 3500 with RUNX1 [4].

AGCCGTTTCCGGCGCTCTACCCCGCCGCAGGCCGAG: the ETS1 binding intensity in the experiment with ETS1 [1] amounted to 833; with ETS1 [3], 979. In addition, the RUNX1 binding intensity with RUNX1 [2] was found to be 859; in the experiment with RUNX1 [4], 2300.

For TGACATTTCCGGCCCCACCTCGGCCCGCAGCGCCGC, the ETS1 binding intensity worked out at 1180 in the experiment with ETS1 [1] and 1170 with ETS1 [3]. Besides, the values for the RUNX1 binding intensity with RUNX1 [2] and with RUNX1 [4] were 955 and 2320, respectively.

As to CCCGGAAACTCAACTGCCCACTGCTGCGGCCGCCAT, the ETS1 binding intensity with ETS1 [1] came out at 599; in the experiment with ETS1 [3], 708. For the same sequence, the figures for the RUNX1 binding intensity with RUNX1 [2] and with RUNX1 [4] were 1070 and 1090, respectively.

For the sequence GTACGACAGCGGGTTCCGGTGACCACGAAGGCGGCA, the ETS1 binding intensity is 404 with ETS1 [1] and 467 with ETS1 [3]. The results for the RUNX1 binding intensity with RUNX1 [2] and in the experiment with RUNX1 [4] were 938 and 1180, respectively.

Turning to GACAGGAAGTGACCTCAATTTCCCCGGCCACAGAAA, the ETS1 binding intensity with ETS1 [1] came out at 2650; in the experiment with ETS1 [3], 4280. Also, the RUNX1 binding intensity in the experiment with RUNX1 [2] stood at 809; in the experiment with RUNX1 [4], 1770.

Consider TTTCTCTTCCTGTTTCCACCCTGACCACAGCCAGCT, for which the figures for the ETS1 binding intensity with ETS1 [1] and with ETS1 [3] were 476 and 1350, respectively. Moreover, the RUNX1 binding intensity with RUNX1 [2] came out at 2930; in the experiment with RUNX1 [4] it was 5140.

Consider TTTGTCATATCAACAGGATGTGGTTCTCCCCTGGTT, for which the ETS1 binding intensity was found to be 6920 with ETS1 [1] and 10700 with ETS1 [3]. Moreover, the results for the RUNX1 binding intensity in the experiment with RUNX1 [2] and in the experiment with RUNX1 [4] were 905 and 1530, respectively.

Regarding CTGACACTTCCGGGAGCCTTGTAGCCACAGGAATCA, the ETS1 binding intensity with ETS1 [1] was 2490; with ETS1 [3], 2590. The RUNX1 binding intensity in the experiment with RUNX1 [2] came to 743; with RUNX1 [4], 1800.

As to CCGCTTCCGGGACGCGAATCGCTCTGCGGCTGCGTC, the results for the ETS1 binding intensity in the experiment with ETS1 [1] and with ETS1 [3] were 556 and 722, respectively. Also, the RUNX1 binding intensity with RUNX1 [2] turned out to be 832; in the experiment with RUNX1 [4], 2080.

On to TGGAGTGAAGCGGCTTCCTTGCGGTTGTGTGCGTGT, for which the values for the ETS1 binding intensity with ETS1 [1] and with ETS1 [3] were 403 and 799, respectively. For the same sequence, the values for the RUNX1 binding intensity with RUNX1 [2] and with RUNX1 [4] were 1900 and 2630, respectively.
